40 compounds from PubChem BioAssay (NCI) can be followed below.

The panel holds about 83,000 compounds, 20% with a hit somewhere; the sample as a whole holds those more often.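 Negative percent growth values reflect cell death: -40 means 40% of the cells present at the start died, and -100 means all died.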 Activity calls are given as the source filed them. Rule for the calls: active = growth percent below 10; inactive = the rest.

For one test, the system named is TK-10 renal. Briefly: NCI-60 one-dose screen, 48 h (100 = growth as untreated, 0 = no growth, -100 = all killed). Particulars: 10 µM unless noted.
In the case of `ClCCN(CCCl)C(c1ccccc1)c1ccc(Cl)cc1` (centres undefined), the growth was 81.1% (inactive).
Consider `CCCCn1cc(C(=O)/C(C#N)=C/c2cc3ccccc3nc2Cl)c2cc(OC)ccc21`, for which the growth was 101% (inactive).
For `CCCCNCCc1ccccn1`, the growth was 96.8% (inactive).
Regarding `CC(=O)C1C(=O)N(C)C(=O)N(C)C1=O`, the growth was 109% (inactive).
As for `C[C@]12CC[C@@H]3C4=C(CC[C@H]3[C@@H]1CC[C@@H]2O)CC(=O)CC4`, the growth was 113% (inactive).
`NC(Cc1ccc2c(c1)OCO2)c1ccc2c(c1)OCO2` (centres undefined): the growth is 105% (inactive).
With `CC[C@@]1(C2O[C@@H](C3O[C@@](O)(CC)[C@H](C)C[C@@H]3C)C[C@@H]2C)CC[C@H]([C@]2(C)CCC3(C[C@H](O)[C@@H](C)[C@@H]([C@H](C)[C@@H](OC)[C@H](C)C(=O)O)O3)O2)O1` (some centres undefined), the growth was 49.1% (inactive).
For `CC1(C)N=C(N)N=C(N)N1c1ccc(CCCCc2ccc(S(=O)(=O)F)cc2)c(Cl)c1`, the growth is 23% (inactive).
On to `COc1ccc(C2=NN(c3ccccc3)C(c3sc(N(CCCl)CCCl)nc3Cl)C2)cc1` (centres undefined), for which the growth was 117% (inactive).
For the compound `N#CC1c2ccccc2C=CN1C(=O)c1ccc(N(CCCl)CCCl)cc1` (centres undefined), the growth was 107% (inactive).
On the same count and under the same terms, as for `CSc1ccccc1NP1(=O)OCC(C)([N+](=O)[O-])CO1` (centres undefined), the figure is 110% (inactive); as for `C/C(=N/OC(=O)N(C)C)c1cc(Cl)ccc1Cl`, 97.7% (inactive); as for `CCC(C)[C@H]1O[C@]2(C=C[C@@H]1C)C[C@@H]1C[C@@H](C/C=C(\C)[C@@H](OC3C[C@H](OC)C(O[C@H]4C[C@H](OC)[C@@H](O)[C@H](C)O4)[C@H](C)O3)[C@@H](C)/C=C/C=C3\CO[C@@H]4[C@H](O)C(C)=C[C@@H](C(=O)O1)[C@]34O)O2` (some centres undefined), 13.7% (inactive).
For the compound `Cc1ccc(C(=O)C2CN(C)CCC2(O)c2ccc(C)cc2)cc1` (centres undefined), the growth was 108% (inactive).
Same read-out and setting: with `O=S(=O)(O)c1ccc(-c2ccc([As](=O)(O)O)cc2)cc1` the figure was 95.5% (inactive); with `O=C1NC(=O)C(CN2C(=O)C3(c4ccccc42)[C@H](Cl)C(=O)N3c2ccccc2)C(=O)N1` (some centres undefined), 121% (inactive); with `O=[N+]([O-])c1cc([N+](=O)[O-])c(Cl)c(Cl)c1Cl`, -99.5% (active).
As to `C=CCC1(CC)C(=O)NC(=S)NC1=O`, the growth is 111% (inactive).
For `C/C(=N/OC(=O)N(C)C)c1ccc(Cl)cc1Cl`, the growth was 88.5% (inactive).
On the same count and under the same terms, with `CCC[CH2][Sn]([CH2]CCC)([CH2]CCC)[O]C(=O)CC` the figure was -97.1% (active); with `O=C(NCc1ccc([N+](=O)[O-])cc1)Nc1ccc(S(=O)(=O)F)cc1`, 78.1% (inactive).
The same measure, in the same setting: with `CC1(C)N=C(N)N=C(N)N1c1ccc(OCCCCOc2ccc(S(=O)(=O)F)cc2)c(Cl)c1` the figure was 11.3% (inactive); with `CCCCOC(=O)c1ccccc1C(=O)O.CCCCOC(=O)c1ccccc1C(=O)O.[Cu+2]`, 107% (inactive).
Same read-out and setting: with `O=[N+]([O-])c1ccc2cnn(CSP(=S)(c3ccccc3)c3ccccc3)c2c1` the figure was 127% (inactive); with `[O]=[Sn]([CH]1CCCCC1)[CH]1CCCCC1`, -93.8% (active); with `ClCCN(CCCl)c1nc(Cl)c(C2CC(c3ccccc3)=NN2c2ccccc2)s1` (centres undefined), 108% (inactive).
With `CC(=O)C1CCC2C3CC=C4CC(OC(=O)Cc5ccc(N(CCCl)CCCl)cc5)CCC4(C)C3CCC12C` (centres undefined), the growth is 113% (inactive).
Take `Cc1ccccc1O`: the growth was 115% (inactive).
As to `O=[N+]([O-])c1ccccc1N1CCNCC1`, the growth is 96.2% (inactive).
Same read-out and setting: with `CC(=O)Nc1ccc(C=C2C(=O)NC(=O)NC2=O)cc1` the figure was 107% (inactive).

The subject of another test is ACHN renal. Described as above. Particulars: 10 µM unless noted.
Regarding `ClCCN(CCCl)C(c1ccccc1)c1ccc(Cl)cc1` (centres undefined), the growth was 28.9% (inactive).
Turning to `CCCCn1cc(C(=O)/C(C#N)=C/c2cc3ccccc3nc2Cl)c2cc(OC)ccc21`, the growth is 79% (inactive).
As to `CCCCNCCc1ccccn1`, the growth is 101% (inactive).
Take `CC(=O)C1C(=O)N(C)C(=O)N(C)C1=O`: the growth is 95.4% (inactive).
`CC1(C)N=C(N)N=C(N)N1c1cccc(C(=O)Nc2cccc(S(=O)(=O)F)c2)c1`: the growth was -26% (active).
As to `C[C@]12CC[C@@H]3C4=C(CC[C@H]3[C@@H]1CC[C@@H]2O)CC(=O)CC4`, the growth is 104% (inactive).
Take `Oc1ccccc1OB(Oc1ccccc1O)N(CCCl)CCCl`: the growth is 86.1% (inactive).
For `NC(Cc1ccc2c(c1)OCO2)c1ccc2c(c1)OCO2` (centres undefined), the growth is 108% (inactive).
In the case of `COc1ccc(-c2ccc(OC)c(OC)c2OC)cc1`, the growth is 55.8% (inactive).
Consider `CC[C@@]1(C2O[C@@H](C3O[C@@](O)(CC)[C@H](C)C[C@@H]3C)C[C@@H]2C)CC[C@H]([C@]2(C)CCC3(C[C@H](O)[C@@H](C)[C@@H]([C@H](C)[C@@H](OC)[C@H](C)C(=O)O)O3)O2)O1` (some centres undefined), for which the growth is 32% (inactive).
Consider `CC1(C)N=C(N)N=C(N)N1c1ccc(CCCCc2ccc(S(=O)(=O)F)cc2)c(Cl)c1`, for which the growth was 22.1% (inactive).
With `COc1ccc(C2=NN(c3ccccc3)C(c3sc(N(CCCl)CCCl)nc3Cl)C2)cc1` (centres undefined), the growth is 82.6% (inactive).
As for `N#CC1c2ccccc2C=CN1C(=O)c1ccc(N(CCCl)CCCl)cc1` (centres undefined), the growth is 86.9% (inactive).
As for `CSc1ccccc1NP1(=O)OCC(C)([N+](=O)[O-])CO1` (centres undefined), the growth was 97.5% (inactive).
In the case of `Cc1ccc(N)cc1[As]=[As]c1cc(N)ccc1C` (centres undefined), the growth is -91.6% (active).
For the compound `C/C(=N/OC(=O)N(C)C)c1cc(Cl)ccc1Cl`, the growth is 100% (inactive).
With `CCC(C)[C@H]1O[C@]2(C=C[C@@H]1C)C[C@@H]1C[C@@H](C/C=C(\C)[C@@H](OC3C[C@H](OC)C(O[C@H]4C[C@H](OC)[C@@H](O)[C@H](C)O4)[C@H](C)O3)[C@@H](C)/C=C/C=C3\CO[C@@H]4[C@H](O)C(C)=C[C@@H](C(=O)O1)[C@]34O)O2` (some centres undefined), the growth was -95.1% (active).
As for `CC1(C)N=C(N)N=C(N)N1c1ccc(CCCCc2ccc(S(=O)(=O)F)cc2)cc1`, the growth was 39.2% (inactive).
Take `O=S(=O)(O)c1ccc(-c2ccc([As](=O)(O)O)cc2)cc1`: the growth is 105% (inactive).
Consider `O=C1NC(=O)C(CN2C(=O)C3(c4ccccc42)[C@H](Cl)C(=O)N3c2ccccc2)C(=O)N1` (some centres undefined), for which the growth is 88.7% (inactive).
On to `O=[N+]([O-])c1cc([N+](=O)[O-])c(Cl)c(Cl)c1Cl`, for which the growth is -87.1% (active).
With `C=CCC1(CC)C(=O)NC(=S)NC1=O`, the growth is 101% (inactive).
Regarding `C/C(=N/OC(=O)N(C)C)c1ccc(Cl)cc1Cl`, the growth was 98.7% (inactive).
On to `CCC[CH2][Sn]([CH2]CCC)([CH2]CCC)[O]C(=O)CC`, for which the growth was -96.7% (active).
The same measure, in the same setting: as for `O=C(NCc1ccc([N+](=O)[O-])cc1)Nc1ccc(S(=O)(=O)F)cc1`, the figure is 90.1% (inactive).
In the case of `n1nc(-c2nonc2-c2nn[nH]n2)n[nH]1`, the growth was 115% (inactive).
On to `CNC(=O)Oc1ccccc1-c1ccccc1`, for which the growth is 108% (inactive).
As to `CC1(C)N=C(N)N=C(N)N1c1ccc(OCCCCOc2ccc(S(=O)(=O)F)cc2)c(Cl)c1`, the growth was 25.2% (inactive).
Take `CCCCOC(=O)c1ccccc1C(=O)O.CCCCOC(=O)c1ccccc1C(=O)O.[Cu+2]`: the growth was 112% (inactive).
Take `O=[N+]([O-])c1ccc2cnn(CSP(=S)(c3ccccc3)c3ccccc3)c2c1`: the growth was 74.8% (inactive).
With `NC(=O)C(Cl)Cl`, the growth was 104% (inactive).
For the compound `CCN(CC)c1ccc(C=C2C(=O)NC(=S)NC2=O)cc1`, the growth was 95.7% (inactive).
Take `Clc1ccc(SSC(Cl)(Cl)Cl)cc1`: the growth was 102% (inactive).
For `[O]=[Sn]([CH]1CCCCC1)[CH]1CCCCC1`, the growth was -99.3% (active).
As to `ClCCN(CCCl)c1nc(Cl)c(C2CC(c3ccccc3)=NN2c2ccccc2)s1` (centres undefined), the growth is 89.6% (inactive).
Still for that read-out and setting: as for `CC(=O)C1CCC2C3CC=C4CC(OC(=O)Cc5ccc(N(CCCl)CCCl)cc5)CCC4(C)C3CCC12C` (centres undefined), the figure is 100% (inactive).
For `Cc1ccccc1O`, the growth was 103% (inactive).
Still for that read-out and setting: as for `O=[N+]([O-])c1ccccc1N1CCNCC1`, the figure is 105% (inactive); as for `CC(=O)Nc1ccc(C=C2C(=O)NC(=O)NC2=O)cc1`, 109% (inactive).
